Assay outcomes deposited in PubChem BioAssay by Center for Chemical Genomics, University of Michigan.
Dicer inh = inhibitors of Dicer pre-microRNA processing, primary screen, biochemical, cat-ELCCA, chemiluminescence. z-score at 25 µM. cat-ELCCA pre-miR-21 Dicer processing; hits give high values. 47,000 compounds, 6% hits. Endoribonuclease Dicer (Homo sapiens), Q9UPY3; in the data active = z-score above about 3, passing the limit was not always enough;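 also: plate controls were vehicle for no effect and no enzyme for full effect; higher signal means more uncleaved substrate so more Dicer inhibition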
* marks the source's active call; other numbers are inactive results. The full list was thinned out, with hits kept by preference.

Screening CCc1cc(C(=O)Cc2nc3ccccc3s2)c(O)cc1O returned Dicer inh 0.55.
`Cn1c(-c2ccc(-c3nc4ccccc4[nH]3)cc2)nc2cc(N)ccc21` gave Dicer inh 4.7*.
CCCCCCCCCCCCCCSCC(=O)O was read as Dicer inh -1.7.
For Cc1ccc(C)n1-c1ccc(-c2n[nH]c(=S)n2-c2ccccc2)cc1 the results were Dicer inh 1.3.
For Cc1ccc(-c2nnc(N3CCOCC3)c3ccccc23)cc1S(=O)(=O)N(C)C the results were Dicer inh -0.14.
Screening CCSCCOC(=O)C1=C(C)NC2=C(C(=O)CC(c3ccc(OC)cc3)C2)C1c1cccc(O)c1 (centres undefined) returned Dicer inh 1.1.
CCCc1n(CC(O)COc2ccc(F)cc2)c2ccccc2[n+]1C (centres undefined) was read as Dicer inh 3.7*.
O=C(O)c1cnn2c(C(F)F)cc(-c3ccccc3)nc12 was read as Dicer inh -1.
Cc1csc2c(N3CCSCC3)ncnc12 was read as Dicer inh -1.2.
Screening O=C(CSc1nccc(-c2cccs2)n1)N1CCc2c([nH]c3ccccc23)C1C(F)(F)F (centres undefined) returned Dicer inh 3.3*.
`COc1ccc(/C(O)=C2/C(=O)C(=O)N(CCN(C)C)C23C(=O)N(C)c2ccccc23)cc1` (centres undefined) gave Dicer inh 1.9.
`Cc1ccc(-c2nc3ncccc3o2)cc1N` gave Dicer inh -0.93.
`CC1(C)[C@@H](OC(=O)CCC(=O)O)CC[C@]2(C)[C@H]3C(=O)C=C4[C@@H]5C[C@@](C)(C(=O)O)CC[C@]5(C)CC[C@@]4(C)[C@]3(C)CC[C@@H]12` gave Dicer inh 0.42.
Screening CC1(C)CC(=O)C2=C(C1)Nc1cc3c(cc1C2c1ccc(Br)cc1)OCO3 (centres undefined) returned Dicer inh 4.7*.
CCOC(=O)Cc1c(C(=O)OCC)sc(N)c1C#N was read as Dicer inh 0.96.
`Cc1ccc(-n2c(=O)[nH]c3c(oc4nc(-c5ccccc5)cc(-c5ccccc5)c43)c2=O)cc1` gave Dicer inh 2.2.
Screening c1ccc(Sc2nc3ccccc3nc2Sc2ccccc2)cc1 returned Dicer inh -0.52.
For Cc1c(C)c2c(c(C)c1O)CCC(C)(COc1ccc(CC3SC(=O)NC3=O)cc1)O2 (centres undefined) the results were Dicer inh -0.99.
For COc1ccc(COC(=O)C2=C(C)NC3=C(C(=O)CC(C)(C)C3)C2c2ccncc2)cc1 (centres undefined) the results were Dicer inh 1.3.
For Cc1c(C)c(C)c(CSC(=S)N(C)C)c(C)c1C the results were Dicer inh 2.9.
Screening CCOc1ccc2nc(Nc3nc(O)cc(=O)[nH]3)nc(C)c2c1 returned Dicer inh 2.8.
`COc1ccc(OCCN)cc1` gave Dicer inh -0.31.
Cc1c(-c2ccnc(NS(=O)(=O)c3cc(C(F)(F)F)cc(C(F)(F)F)c3)n2)cnn1-c1ccccc1 was read as Dicer inh -1.9.
For COc1ccc2ccccc2c1C(O)c1nccn1C (centres undefined) the results were Dicer inh -3.6.
CN(C)CCCN1C(=O)C(O)=C(C(=O)c2ccco2)C1c1cccc(Br)c1 (centres undefined) was read as Dicer inh -1.1.
Nc1nc(/C=C/c2ccccc2O)nc(-c2ccccc2O)n1 was read as Dicer inh 8.
Cc1nc2c(cnn2-c2ccccc2)c(=O)n1-c1cccc2ccccc12 was read as Dicer inh 3.2*.
Screening O=C(C1CC1)N1c2ccccc2CCc2ccccc21 returned Dicer inh 2.8.
For CC(C)(C)NC(=S)N/N=C\c1[nH]ncc1Cl the results were Dicer inh 5*.
COc1ccc(S(=O)(=O)NCCCC(=O)O)cc1 was read as Dicer inh 3.1*.
`O=C1C2C3c4ccccc4C(CO)(c4ccccc43)C2C(=O)N1c1ccc(F)cc1` (centres undefined) gave Dicer inh 4.9*.
Cc1ccc(CSc2ncccc2C(F)(F)F)cc1 was read as Dicer inh -0.3.
For COc1ccc(S(=O)(=O)Nc2nnc(C(C)C)s2)cc1 the results were Dicer inh 0.14.
CCOc1ccc(S(=O)(=O)n2cnc3ccccc32)cc1 was read as Dicer inh 4.7*.
For Cc1ccc(Sc2ncccc2C2=N/C(=C\N(C)C)C(=O)O2)cc1 the results were Dicer inh -0.39.
Screening CCOc1ccc(C(Nc2ccccn2)c2ccc3ccc(C)nc3c2O)cc1 (centres undefined) returned Dicer inh -2.3.
`CCCOc1ccc(C2C(C(=O)OC)=C(C)NC3=C2C(=O)CC(c2ccc(OC)cc2)C3)cc1` (centres undefined) gave Dicer inh 2.1.
COc1ccc(-c2noc(-c3ccc(OC)cc3)n2)cc1 was read as Dicer inh 1.3.
Screening O=C1CC(Sc2ccc(Cl)cc2)C(=O)N1c1cc(F)c(Br)cc1F (centres undefined) returned Dicer inh -3.9.
Screening CCOC(=O)Cn1cnc2sc3c(c2c1=O)CCCC3 returned Dicer inh 0.61.
CC1CN=C(SCc2ccc(Cl)cc2)N1 (centres undefined) was read as Dicer inh 2.3.
`Cc1ccc(/C(O)=C2\C(=O)C(=O)N(CCCN3CCOCC3)C2c2ccccc2)cc1` (centres undefined) gave Dicer inh 0.17.
For Cc1cc(C)c(N=C(N)/N=C(\N)NN)c(C)c1 the results were Dicer inh -0.97.
Screening Cc1nnc2n1NC(c1ccc(F)cc1)C(C(=O)N1CCOCC1)S2 (centres undefined) returned Dicer inh 0.61.
Screening Cc1c(C(=O)Nc2ccc(Cl)cc2)cc(-c2ccccc2)n1-c1ccccc1 returned Dicer inh -0.69.
`CC(C)(C)c1ccc(N2C(=N)SCC2=O)cc1` gave Dicer inh 0.2.
`CCc1oc(C(=O)O)cc1CN(CC)CC` gave Dicer inh 1.6.
`CC(=O)N1CCSC1C(=O)NNC(=O)c1ccc2c(c1)OCO2` (centres undefined) gave Dicer inh -2.
CC(O)c1nc2ccccc2n1CC(=O)N(c1ccccc1)C(C)C (centres undefined) was read as Dicer inh 0.62.
Screening COc1ccc(C2=NN3C(C2)c2ccccc2OC3c2ccncc2)cc1OC (centres undefined) returned Dicer inh 1.2.
`Cc1nc(N)[nH]c(=O)c1Oc1ccc(Cl)cc1` gave Dicer inh -0.6.
COc1ccc(CNCc2ccc(SC)cc2)cc1 was read as Dicer inh 3.9*.
`COC(=O)C(CC(C)C)NC(=O)CSc1nnc2c3ccccc3n(C)c2n1` (centres undefined) gave Dicer inh 0.3.
`COc1ccc(OCC(=O)OCC(C)(C)NC(=O)N2c3ccccc3Sc3ccccc32)cc1` gave Dicer inh 0.42.
CCN(CC)CCn1c(NCc2ccc(N(C)C)cc2)nc2ccccc21 was read as Dicer inh 4.4*.
`O=C(O)c1ccccc1S(=O)c1cccc2cccc(CO)c12` (centres undefined) gave Dicer inh -1.
`O=C(Oc1cccc(NC2=NS(=O)(=O)c3ccccc32)c1)c1ccccc1` gave Dicer inh -0.5.
O=C(O)c1ccccc1C(=O)c1ccc(F)cc1 was read as Dicer inh 3.1*.
Screening O=S(=O)(Nc1cccnc1)c1ccc(Oc2ccccc2)cc1 returned Dicer inh 1.
For O=C(Nc1ccccc1Cl)C1COc2ccccc2O1 (centres undefined) the results were Dicer inh 0.57.
Screening O=C(Nc1cccc(COC(=O)c2sccc2Cl)c1)c1sccc1Cl returned Dicer inh -0.82.
For CCOC(=O)c1c(Cl)c(C(C)(C)C)nc(Sc2ccccc2)c1C#N the results were Dicer inh -0.66.
For Cc1ccc(C)n1CCN1CCN(C(=O)C(C)(C)C)CC1 the results were Dicer inh -1.7.
Screening CC1=C(C(=O)OC2CCCC2)C(c2coc3ccc(Cl)cc3c2=O)C2=C(CCCC2=O)N1 (centres undefined) returned Dicer inh 0.44.
`CCSCCOC(=O)C1=C(C)NC2=C(C(=O)CC(c3ccc(OC)cc3)C2)C1c1ccc(F)cc1` (centres undefined) gave Dicer inh 1.7.
